Measurements from PubChem BioAssay (NCI).
Compounds without any hit were thinned out: in the full panel of roughly 83,000, 20% have a hit.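 How to read the values: 0–100, growth inhibition (40 = 60% inhibited); 0, no net growth; -100 to 0, cell death (-40 = 40% of starting cells died; -100 = all dead).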 Activity calls are given as the source filed them. The calls were made as follows: active = growth percent below 10; inactive = the rest.

How the values were obtained:
Assay in all cases: NCI-60 one-dose screen, 48 h (100 = growth as untreated, 0 = no growth, -100 = all killed)
SR leukemia = settings: 10 µM unless noted
RPMI-8226 leukemia = settings: 10 µM unless noted
OVCAR-8 ovarian = settings: 10 µM unless noted
OVCAR-5 ovarian = settings: 10 µM unless noted
OVCAR-4 ovarian = settings: 10 µM
IGROV1 ovarian = settings: 10 µM unless noted
OVCAR-3 ovarian = settings: 10 µM unless noted
HS 578T breast = settings: 10 µM unless noted
NCI/ADR-RES ovarian = settings: 10 µM unless noted
T-47D breast = settings: 10 µM unless noted
SW-620 colon = settings: 10 µM unless noted
MCF7 breast = settings: 10 µM unless noted
HCT-116 colon = settings: 10 µM unless noted
HCC-2998 colon = settings: 10 µM unless noted
KM12 colon = settings: 10 µM unless noted
BT-549 breast = settings: 10 µM unless noted
MDA-MB-435 melanoma = settings: 10 µM unless noted

Measured: growth

COc1ccc2[nH]c(C(=O)N3CCN(C(=O)OCc4ccc5c(Br)cc(Br)c(O)c5n4)CC3)cc2c1
active: SR leukemia 4.37% | RPMI-8226 leukemia -38.9% | OVCAR-8 ovarian -73.2% | OVCAR-5 ovarian -89.3% | OVCAR-4 ovarian -85.2% | IGROV1 ovarian -90.7% | OVCAR-3 ovarian -93.9% | HS 578T breast -22.5% | NCI/ADR-RES ovarian -17.4% | T-47D breast -62.5% | SW-620 colon -70.3% | MCF7 breast -58.4% | HCT-116 colon -87.1% | HCC-2998 colon -90.7% | KM12 colon -59.8%

CC1=CC[C@@H]2C(C)(C)C(=O)CC[C@@]2(C)[C@@H]1COc1ccc2ccc(=O)oc2c1
active: T-47D breast 6.17%
inactive: SR leukemia 77.9% | RPMI-8226 leukemia 45.9% | OVCAR-8 ovarian 51.1% | OVCAR-5 ovarian 98% | OVCAR-4 ovarian 23.1% | IGROV1 ovarian 77.9% | OVCAR-3 ovarian 72.5% | HS 578T breast 77.6% | NCI/ADR-RES ovarian 28.4% | BT-549 breast 55.9% | SW-620 colon 101% | MCF7 breast 87.8% | HCT-116 colon 79.5% | HCC-2998 colon 83.6% | KM12 colon 63%

c1ccc(-c2nnc(-c3c[nH]c4ncccc34)s2)cc1
inactive: SR leukemia 83.6% | RPMI-8226 leukemia 91.9% | OVCAR-8 ovarian 98.9% | OVCAR-5 ovarian 125% | OVCAR-4 ovarian 89.4% | IGROV1 ovarian 54.6% | OVCAR-3 ovarian 88.5% | HS 578T breast 97.1% | NCI/ADR-RES ovarian 95.7% | T-47D breast 40.5% | BT-549 breast 95.3% | SW-620 colon 104% | MCF7 breast 54.1% | HCT-116 colon 91% | HCC-2998 colon 111% | KM12 colon 93.2%

O=C(OCc1ccc2c(Cl)cc(Cl)c(O)c2n1)N1CCNCC1
inactive: SR leukemia 14.5% | RPMI-8226 leukemia 44.2% | OVCAR-8 ovarian 28.7% | OVCAR-5 ovarian 55.5% | OVCAR-4 ovarian 23.4% | IGROV1 ovarian 34.8% | OVCAR-3 ovarian 33.8% | HS 578T breast 53.4% | T-47D breast 29.9% | MDA-MB-435 melanoma 48.9% | SW-620 colon 26.2% | MCF7 breast 34.6% | HCT-116 colon 27.5% | HCC-2998 colon 60.2% | KM12 colon 31.5%
active: NCI/ADR-RES ovarian 9.22%

COc1ccc(-c2ccc(NNC(=O)c3ccc(F)cc3)nn2)cc1OC
inactive: SR leukemia 51% | RPMI-8226 leukemia 70.7% | OVCAR-8 ovarian 66.8% | OVCAR-5 ovarian 50.3% | OVCAR-4 ovarian 81.8% | IGROV1 ovarian 22.1% | OVCAR-3 ovarian 78.6% | HS 578T breast 41.1% | NCI/ADR-RES ovarian 65.4% | T-47D breast 20% | BT-549 breast 58.4% | SW-620 colon 75.1% | MCF7 breast 51.1% | HCT-116 colon 66.2% | HCC-2998 colon 90.5% | KM12 colon 92.3%

Cn1cc(-c2noc(C(=O)c3cn(C)c4ncccc34)n2)c2ccccc21
inactive: SR leukemia 74.9% | RPMI-8226 leukemia 94.5% | OVCAR-8 ovarian 102% | OVCAR-5 ovarian 96.1% | OVCAR-4 ovarian 57.7% | IGROV1 ovarian 80.7% | OVCAR-3 ovarian 103% | HS 578T breast 88.5% | NCI/ADR-RES ovarian 92.3% | BT-549 breast 98.3% | MDA-MB-435 melanoma 72.9% | SW-620 colon 95.5% | MCF7 breast 34.8% | HCT-116 colon 98.7% | HCC-2998 colon 90.6% | KM12 colon 52%

Nc1cc(N)c(N=Nc2ccc(S(=O)(=O)O)cc2)cc1N=Nc1ccc(-c2ccc(N=Nc3ccc(O)c(C(=O)O)c3)cc2)cc1
inactive: SR leukemia 110% | RPMI-8226 leukemia 99.2% | OVCAR-8 ovarian 100% | OVCAR-5 ovarian 108% | OVCAR-4 ovarian 103% | IGROV1 ovarian 104% | HS 578T breast 105% | NCI/ADR-RES ovarian 98.9% | T-47D breast 90.1% | BT-549 breast 113% | MDA-MB-435 melanoma 100% | SW-620 colon 105% | MCF7 breast 95.5% | HCT-116 colon 102% | HCC-2998 colon 104% | KM12 colon 101%

C#CC(OC(=O)N(C)C)(c1ccccc1)c1ccc(F)cc1 (configuration not stated)
inactive: SR leukemia 108% | RPMI-8226 leukemia 128% | OVCAR-8 ovarian 93.5% | OVCAR-5 ovarian 93.4% | OVCAR-4 ovarian 107% | OVCAR-3 ovarian 133% | HS 578T breast 128% | NCI/ADR-RES ovarian 89.3% | T-47D breast 100% | BT-549 breast 111% | SW-620 colon 107% | MCF7 breast 113% | HCT-116 colon 105% | HCC-2998 colon 86.3% | KM12 colon 107%

CSc1nc2c(c(=O)n1C)C1(C(=O)N(Cc3ccccc3)c3ccccc31)c1c(nc(SC)n(C)c1=O)N2
inactive: SR leukemia 104% | RPMI-8226 leukemia 59.2% | OVCAR-8 ovarian 85.5% | OVCAR-5 ovarian 102% | OVCAR-4 ovarian 99.5% | IGROV1 ovarian 98% | OVCAR-3 ovarian 75.2% | NCI/ADR-RES ovarian 95.2% | MDA-MB-435 melanoma 107% | SW-620 colon 94.3% | MCF7 breast 82.6% | HCT-116 colon 93% | HCC-2998 colon 99.6% | KM12 colon 87.9%

CCN(CC)CCCC(C)Nc1ccnc2cc(Cl)c(SCc3ccccc3)cc12 (configuration not stated)
active: SR leukemia -42.6% | RPMI-8226 leukemia -36.6% | OVCAR-8 ovarian -9.3% | OVCAR-5 ovarian -13.7% | OVCAR-4 ovarian 7.81% | IGROV1 ovarian -26.7% | OVCAR-3 ovarian -28.5% | NCI/ADR-RES ovarian -18.3% | T-47D breast -58.3% | BT-549 breast -81% | MDA-MB-435 melanoma -71.2% | SW-620 colon -85.3% | MCF7 breast -49.5% | HCT-116 colon -67.8% | HCC-2998 colon -84.1% | KM12 colon -32.4%

Cc1ccc(NCCN2CCCCC2)c2c(=O)c3ccccc3sc12
inactive: SR leukemia 15.3% | OVCAR-8 ovarian 29.2% | OVCAR-5 ovarian 43.2% | OVCAR-4 ovarian 56.9% | OVCAR-3 ovarian 58.5% | NCI/ADR-RES ovarian 42% | T-47D breast 28.7% | BT-549 breast 58.6% | SW-620 colon 15.3% | HCT-116 colon 18% | HCC-2998 colon 33.3% | KM12 colon 32.6%
active: RPMI-8226 leukemia -17.1% | HS 578T breast -8.32% | MCF7 breast -3.15%

O=S(=O)(NCCCNc1nccc(-c2c(-c3cccc(F)c3)nc3occn23)n1)c1cccc2ccccc12
inactive: SR leukemia 50.7% | RPMI-8226 leukemia 28.2% | OVCAR-8 ovarian 42.1% | OVCAR-5 ovarian 66.7% | OVCAR-4 ovarian 34.6% | IGROV1 ovarian 14.4% | OVCAR-3 ovarian 56.3% | HS 578T breast 23.4% | NCI/ADR-RES ovarian 48.2% | BT-549 breast 45% | MDA-MB-435 melanoma 15.7% | SW-620 colon 24.2% | HCT-116 colon 23.4% | KM12 colon 15.7%
active: HCC-2998 colon 2.75%

CCOC(=O)c1nn(C2CCCCO2)c2ccc(NC(=O)Cn3nnc4ccccc43)cc12 (configuration not stated)
inactive: SR leukemia 97.6% | RPMI-8226 leukemia 107% | OVCAR-8 ovarian 101% | OVCAR-5 ovarian 97.7% | OVCAR-4 ovarian 104% | IGROV1 ovarian 103% | OVCAR-3 ovarian 110% | NCI/ADR-RES ovarian 104% | T-47D breast 85.5% | BT-549 breast 96% | MDA-MB-435 melanoma 110% | SW-620 colon 105% | MCF7 breast 99.5% | HCT-116 colon 88.6% | HCC-2998 colon 111% | KM12 colon 104%

Cn1cc(-c2nnc(-c3ccccc3)s2)c2cc(Br)cnc21
inactive: SR leukemia 90.7% | RPMI-8226 leukemia 85.8% | OVCAR-8 ovarian 94.4% | OVCAR-5 ovarian 94.9% | OVCAR-4 ovarian 68% | IGROV1 ovarian 43.7% | OVCAR-3 ovarian 84.5% | HS 578T breast 79.9% | NCI/ADR-RES ovarian 90.4% | BT-549 breast 104% | MDA-MB-435 melanoma 92.6% | SW-620 colon 82.5% | MCF7 breast 40.5% | HCT-116 colon 108% | HCC-2998 colon 101% | KM12 colon 87.6%

CNC(=O)c1cc(Oc2cccc3nc(NC(=O)Nc4cc(C(F)(F)F)cc(C(F)(F)F)c4)ccc23)ccn1
active: OVCAR-4 ovarian -38.2% | OVCAR-3 ovarian -15%
inactive: SR leukemia 47.9% | RPMI-8226 leukemia 41.1% | OVCAR-8 ovarian 37.2% | OVCAR-5 ovarian 33.3% | IGROV1 ovarian 51.4% | NCI/ADR-RES ovarian 49.5% | T-47D breast 15.5% | BT-549 breast 46.1% | MDA-MB-435 melanoma 40.2% | SW-620 colon 63.8% | MCF7 breast 50.4% | HCT-116 colon 36.7% | HCC-2998 colon 79.7% | KM12 colon 53.8%

O=c1c2c3c(sc2n2cnnc2n1Cc1ccccc1)CCCC3
inactive: SR leukemia 78.6% | RPMI-8226 leukemia 72.8% | OVCAR-8 ovarian 97.4% | OVCAR-5 ovarian 89.6% | OVCAR-4 ovarian 106% | OVCAR-3 ovarian 98% | HS 578T breast 94.2% | NCI/ADR-RES ovarian 96.9% | T-47D breast 38.4% | BT-549 breast 95.7% | MDA-MB-435 melanoma 113% | SW-620 colon 113% | MCF7 breast 96.6% | HCT-116 colon 122% | HCC-2998 colon 105% | KM12 colon 113%

NC(=S)Cc1ccccc1
inactive: SR leukemia 97.9% | RPMI-8226 leukemia 99.2% | OVCAR-8 ovarian 103% | OVCAR-5 ovarian 100% | OVCAR-4 ovarian 97% | IGROV1 ovarian 107% | HS 578T breast 102% | NCI/ADR-RES ovarian 105% | T-47D breast 101% | BT-549 breast 110% | MDA-MB-435 melanoma 97.7% | SW-620 colon 102% | MCF7 breast 91% | HCT-116 colon 104% | HCC-2998 colon 107% | KM12 colon 101%

CCCCCCCCCCCCCCCCCCNC(=S)N/N=C/c1ccc(OC)c(OC)c1
inactive: SR leukemia 81.2% | RPMI-8226 leukemia 89.7% | OVCAR-8 ovarian 101% | OVCAR-5 ovarian 93.8% | OVCAR-4 ovarian 98.5% | IGROV1 ovarian 94.2% | HS 578T breast 100% | NCI/ADR-RES ovarian 97.3% | T-47D breast 95.8% | BT-549 breast 79.9% | MDA-MB-435 melanoma 97.4% | SW-620 colon 99.2% | MCF7 breast 96.8% | HCT-116 colon 96.9% | HCC-2998 colon 101% | KM12 colon 97.1%

Cn1c(=O)c(C#N)c(-c2ccco2)n2c(S(=O)(=O)Cc3ccccc3)nnc12
inactive: SR leukemia 65.3% | RPMI-8226 leukemia 80.4% | OVCAR-8 ovarian 48.9% | OVCAR-5 ovarian 99.3% | OVCAR-4 ovarian 81.9% | OVCAR-3 ovarian 103% | HS 578T breast 124% | NCI/ADR-RES ovarian 90.4% | T-47D breast 90.6% | MDA-MB-435 melanoma 83% | SW-620 colon 99.5% | MCF7 breast 74.9% | HCT-116 colon 75.8% | HCC-2998 colon 102% | KM12 colon 93.7%
